# Screening results (PubChem BioAssay)
# The full list was thinned out, with hits kept by preference.
# Tb hexokinase = T. brucei hexokinase 1 inhibition; AID 1430; hit rate 0.11% among 220,000; inhibition, % at 10 µM; recombinant TbHK1, G6PDH-coupled NADH A340;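 active = inhibition of 50% or more in the single-dose primary screen; inactive = inhibition below 50%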
# Ins promoter up = MIN6 insulin promoter up-regulation. hit rate 0.3% among 190,000. z-score at 5 µM. MIN6 insulin promoter-GFP reporter, high-content imaging; hits give high values;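 active = z-score above 3 at 5 µM with at least 500 cells counted in the well; inconclusive = wells under 500 cells, flagged as cytotoxic or low count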
# ROMK primary = modulates human ROMK potassium channel activity. Tet-inducible ROMK, thallium flux fluorescence; actives lie on both sides. hit rate 2% among 130,000. B-score at 10 µM. AID 1918;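 active = signal ratio slope over the read window, or its plate-corrected B-score, at least 3 SD from the plate mean, either direction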;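 note: B-score of the F/F0 ratio slope over 7 to 12 s after thallium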
# Target sequence (P48048 whole entry, looked up): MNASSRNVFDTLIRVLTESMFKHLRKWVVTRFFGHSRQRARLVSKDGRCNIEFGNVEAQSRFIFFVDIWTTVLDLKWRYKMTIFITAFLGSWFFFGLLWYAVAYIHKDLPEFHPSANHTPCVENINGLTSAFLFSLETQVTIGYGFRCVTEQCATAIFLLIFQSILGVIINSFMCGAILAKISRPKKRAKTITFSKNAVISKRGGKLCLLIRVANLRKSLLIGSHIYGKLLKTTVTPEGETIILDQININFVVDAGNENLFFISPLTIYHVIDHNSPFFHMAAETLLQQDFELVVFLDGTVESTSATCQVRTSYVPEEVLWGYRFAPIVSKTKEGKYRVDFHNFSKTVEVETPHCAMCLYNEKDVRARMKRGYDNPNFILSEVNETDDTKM
# HSV replic up = increases HSV replication in cells; HSV replication augmentation in cells, fold increase; maximum fold increase; hit rate 0.005% among 220,000; AID 1956; in the data active = maximum fold increase above about 1.5; inconclusive = no clear call, values can overlap the other calls; tested in PC3 cells
# INS promoter inh = TRM-6 insulin promoter activity inhibition; AID 1273; hit rate 0.9% among 130,000; inhibition, % at 2 µM; TRM-6 cells (human fetal islet line), insulin promoter-eGFP reporter, imaging; reporter expression induced with tamoxifen;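 active = inhibition above the mean plus 3 SD, with well images judged a real hit on visual review, cut at about 60% in these data, passing the limit was not always enough; inconclusive = inhibition over the cutoff but images rejected on review; inactive = inhibition not above the cutoff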
# ROMK retest = retested hit modulating human ROMK potassium channel; normalized thallium flux (F/F0 slope) at 10 µM; ROMK thallium flux, fluorescence ratio; hits give low values; shares compounds with ROMK primary; hit rate 54% among 3,000;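 active = Flux at 10 µM at least 3 SD below or above vehicle control mean in one or both replicates; inconclusive = no clear call, values can overlap the other calls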
# Numbers stand for hits; – = inactive; ? = inconclusive; · = no result given.
SMILES,Tb hexokinase,Ins promoter up,ROMK primary,HSV replic up,INS promoter inh,ROMK retest
Cc1ccccc1CCN(C(=O)Cn1nnc2ccccc21)C(C(=O)NCC1CCCO1)c1nc2ccccc2n1C (stereo not given),–,–,–,–,–,·
O=C(NN=C1CCCC1)C1COc2ccccc2O1 (stereo not given),–,–,–,–,·,·
COCCCNC(=O)CN(c1cc(Cl)ccc1OC)S(C)(=O)=O,–,–,–,–,·,·
O=C(NCCSCc1ccccc1)c1ccc(F)cc1,–,–,·,–,–,·
OC(CNCC1CCCO1)Cn1c2ccccc2c2ccccc21 (stereo not given),–,–,-4.1,–,·,0.061
COc1cc(NC(=O)CCc2nc(-c3cccs3)no2)cc(OC)c1OC,–,–,·,–,–,·
O=C1CC(/C=C/c2ccc([N+](=O)[O-])cc2)=Nc2ccccc2N1,–,–,·,–,·,0.057
Cn1cccc1CNC(=S)Nc1ccccc1F,–,–,–,–,·,·
O=C1CCCCCN1Sc1ccccc1,–,–,·,–,·,0.043
CC(C)(C)OC(=O)N[C@@H](Cc1ccccc1)C(=O)N1CCC(C(=O)O)CC1,–,–,·,–,–,·
CCN(CC)S(=O)(=O)c1ccc(OC)c(NC(=O)CSc2cc(C)ccc2C)c1,–,–,-3.2,–,–,0.057
CSc1nsc(SC)c1C(=O)N1CCN(S(=O)(=O)c2ccc(C)cc2)C1C(C)C (stereo not given),–,·,-3.5,–,–,0.064
CCN(CC)C(=O)C1CCCN(c2ccc([N+](=O)[O-])cc2/C=N/NC(=O)c2ccc([N+](=O)[O-])cc2)C1 (stereo not given),–,·,·,·,–,?
COc1ccccc1C1SCCN1S(=O)(=O)c1cccc(C(F)(F)F)c1 (stereo not given),–,–,-4.3,–,–,0.066
c1ccc2c(-c3cc(C4CCNCC4)[nH]n3)cccc2c1,–,–,-4.4,–,–,0.064
O=C(CSCc1ccccc1)NNC(=S)Nc1cccc(Cl)c1Cl,–,–,·,?,–,–
Cc1nnc(SCc2nnc(-c3ccccc3Br)o2)s1,–,–,–,–,·,·
N=c1c2c(-c3ccccc3)c(-c3ccccc3)n(Cc3ccccc3)c2ncn1CCCn1ccnc1,–,–,-4.4,–,·,0.05
O=C(Cc1ccccc1)Nc1ccc(N2CCOCC2)cc1,–,–,-2,–,·,–
COc1ccc2c(c1OC)C(=O)OC2Nc1nc(-c2cc3ccccc3oc2=O)cs1 (stereo not given),–,–,·,–,–,0.04
Cc1ccc(NC(=O)CCc2ccc(S(=O)(=O)N3CCOCC3)cc2)c(C)c1,–,–,3.2,–,–,–
CC1CCc2[nH]c3ccc(C(=O)NCCCOC(C)C)cc3c2C1 (stereo not given),–,–,–,–,·,·
CC12CC3(C)CC(C)(C1)CC(C(=O)NC(=S)NC(C)(C)C)(C2)C3,–,–,2.5,–,–,?
Cc1ccc(Cn2ccc(=O)c(Cc3c(Cl)cccc3Cl)c2C)cc1,–,–,·,–,–,0.049
Nc1ccccc1C(=O)N1CCCC1,–,–,–,–,·,·
SMILES,Tb hexokinase,Ins promoter up,ROMK primary,HSV replic up,INS promoter inh,ROMK retest
CCN(c1ccccc1)S(=O)(=O)c1ccc(OC)c(OC)c1,–,–,–,–,·,·
Cc1ccc(NC(=S)N(CCCN2CCCC2)Cc2cccn2Cc2ccc(Cl)cc2)cc1C,–,–,-2.8,–,–,0.062
Cc1cccc(NC(=S)NNC(=O)CCn2cc(C)cn2)c1,–,–,·,–,–,·
CS(=O)(=O)N(CC(=O)N/N=C/c1ccc(OCC(=O)N2CCOCC2)cc1)c1ccccc1Cl,–,–,·,–,–,·
COc1cccc(CC(NC(C)=O)C(=O)NC2CCN(c3c(Cc4ccccc4)c(C)nc4ncnn34)CC2)c1 (stereo not given),–,–,–,–,–,–
O=C(CSc1nc2ccccc2[nH]1)Nc1c(F)c(F)c(F)c(F)c1F,–,–,–,–,–,·
Cc1ccc(CN(C)C(=O)c2ccc3c(c2)NC(=O)CS3)o1,–,–,·,–,·,·
O=C(NNS(=O)(=O)c1ccc2ccccc2c1)c1cc(-c2ccccn2)nc2ccccc12,–,–,–,–,–,·
CCN(CC)S(=O)(=O)c1ccc(OC(C)C)c(NC(=O)c2c3c(nc4ccccc24)CCN(Cc2ccccc2)C3)c1,–,–,-3,–,–,0.059
O=C1/C(=C/c2ccc(O)c(O)c2)SC(=S)N1Nc1ccccc1,–,–,-2,·,·,0.058
CCCCn1cnc2c(c(-c3ccccc3)c(-c3ccccc3)n2Cc2ccco2)c1=N,–,–,·,–,·,0.03
CC(=O)C1=C(c2ccccc2)OC(N)=C(C#N)C1c1ccccc1C (stereo not given),–,–,·,–,–,·
O=C(/C(=C/c1cccnc1)n1ccnc1)c1ccc(Cl)cc1Cl,–,–,-5.6,–,·,0.03
O=C(N1CCOCC1)N1CCN(c2ccccc2)CC1,–,–,·,–,–,·
COc1cccc(NS(=O)(=O)c2ccc(NC(C)=O)cc2)c1,–,–,-2.1,–,–,–
COc1ccc(NC(=O)c2csc(Cc3ccccc3)n2)cc1,–,–,–,–,·,·
CCOCCCNc1nc2c(C)cccn2c(=O)c1/C=C1\SC(=S)N(CC(C)C)C1=O,–,·,·,·,–,·
O=C(OCC(=O)N1CCCc2ccccc21)c1cnc(Cl)c(Cl)c1,–,–,·,–,·,·
CN1CCN(c2ccc([N+](=O)[O-])cc2/C=N/NC(=O)c2cccc([N+](=O)[O-])c2)CC1,–,–,-2.3,–,–,0.058
CCn1nc(Cc2cccc3ccccc23)c(C#N)c1N,·,·,·,–,·,·
CC(=O)O[C@]1(C(C)=O)CC[C@H]2[C@@H]3C=C(Cl)C4=CC(=O)CC[C@]4(C)[C@H]3CC[C@@]21C,–,·,·,–,–,–
COc1cc(-c2[nH]ncc2CN2CCN(Cc3cccs3)CC2)cc(OC)c1OC,–,–,–,–,·,·
COc1cc(/C=C2\SC(=S)N(Nc3ncc(C(F)(F)F)cc3Cl)C2=O)ccc1O,–,–,-3.7,?,–,0.064
O=C(N=C1c2ccccc2CN1c1ccc(F)c(Cl)c1)c1cccnc1Cl,–,·,–,–,–,·
O=C(CN1CCN(Cc2ccccc2Cl)C1=O)NCc1ccccn1,–,–,–,–,·,·
SMILES,Tb hexokinase,Ins promoter up,ROMK primary,HSV replic up,INS promoter inh,ROMK retest
Cc1cccn2c(=O)c(/C=C3\SC(=S)NC3=O)c(NCCCN3CCOCC3)nc12,–,·,·,?,·,0.053
CCSc1nccc(-c2nn(-c3ccc(C)cc3)ccc2=O)n1,–,–,3.1,–,·,–
COc1ccc(C(=O)NN(C)c2nc(C(F)(F)F)nc3ccccc23)cc1,–,–,3.5,–,·,–
CC1=C(C)CS(=O)N(S(=O)(=O)c2ccccc2)C1 (stereo not given),–,–,-5.5,–,–,0.047
COc1ccc(C(=O)C2CCN(C(=S)Nc3ccc(F)cc3)CC2)cc1,–,–,·,–,–,·
COc1cccc(N2CCN(c3ncnc4c3cnn4-c3ccc(C)cc3C)CC2)c1,–,–,·,–,·,–
Cn1c(=O)c2c(nc(N3CCN(Cc4ccccc4)CC3)n2CCCc2ccccc2)n(C)c1=O,–,–,·,–,–,0.058
O=c1c2ccccc2nnn1COc1cccc(Cl)c1,–,–,–,–,·,·
c1ccc(Oc2nc(Oc3ccccc3)nc(N3CCOCC3)n2)cc1,–,–,-3.6,–,·,?
Cc1ccc(C(O)P(=O)(OCc2ccccc2)c2ccc(N(C)C)cc2)cc1 (stereo not given),–,–,·,–,·,·
Cc1cc(C(=O)NNc2ccc(F)cc2F)no1,–,–,–,–,·,·
